This note sets out measurements from PubChem BioAssay AID1347431 (National Center for Advancing Translational Sciences (NCATS), 2020).

Fewer than 10 of roughly 1,200 compounds were called active. The call rests on the fitted dose curve; in most records, active means well fitted curve in the direction sought with a large enough effect; inconclusive means small, poorly fitted or top-dose-only effect, or another doubt; inactive means no such curve, though single readings can be large or run the other way. Not all results are given here.

The nature of this test: Confirmatory qHTS assay for inhibitors of Activation Induced Cytidine Deaminase (AID): UDG signals. Further: 0% is about no effect. As to conditions: UDG coupled enzyme activity counter-screen; series mostly up to 115 µM; activity change, negative = inhibition: at the top concentration. An excerpt: Assay Provider (PI) Patricia Gearhart Ph.D.
National Institute on Aging
National Institute of Health (NIH), Bethesda, MD
Assay Provider (PI) Rahul Kohli Ph.D.
Perelman School of Medicine
University of Pennsylvania, Philadelphia, PA
Activation-Induced Deaminase (AID) is a cytosine deaminase which converts cytosine into uracil within stretches of ssDNA. The presence of uracil in DNA initiates a cascade of mutagenic DNA repair to introduce point mutations and DNA double strand breaks. Specific targeting of AID to the immunoglobulin heavy chain loci (Igh) promotes mutagenesis in the antibody variable region for somatic hypermutation (SHM) or switch regions leading to class switch recombination (CSR). However, AID also plays a role in accumulating unnecessary mutations across the genome. Mis-targeting of AID results in the initiation of tumor development and leads to greater drug resistance among cancer cells when continually expressed. To identify an AID inhibitor, a small molecule library will be screened in collaboration with NCATS core facility at NIH. To confirm biological function, inhibitors will be examined in an in vitro murine B-cell activation assay and subsequent secondary validation screens. Top molecules will be further screened to identify inhibitory efficacy against a wild type primary splenocytes assay. Using these approaches, we hope to identify a small molecule with great efficacy and low toxicity for use as a molecular probe to further characterize AID's intricacies, or even as a therapeutic.
A FRET based analysis of cytosine deamination, was developed to identify potential inhibitors of AID catalytic activity. This screen has two signal output, Read 1 evaluates the AID inhibition response. The second readout (Read 2) evaluates UDG response and is uses as a counterscreen to exclude false positive inhibitors. Inhibition in AID and inactivity in the UDG signal is the desired outcome for this assay.
SEQUENCE No. (e.g., 1, 2, 3, etc.); […] (e.g., Cells, Incubation, Reagent, etc.); VALUE; DESCRIPTION
1a; Reagent; 3 uL; [4/3x] 1 uM AID/2.67 U/mL UDG
1b; Reagent; 3 uL; 2 U/mL UDG
1c; Reagent; 3 uL; 1 uM AID
2a; Compound; 46 nL; Follow-up plates (0.64 uM - 10 mM)
2b; Control; 46 nL; ATA ([…] - 10 mM)
3; Time; 10 min; incubation at room temperature
5; Time; 4 hr; incubation at room temperature
6; Reagent; 4 uL; [2x] 250 mM NaOH
7; Time; 15 sec; centrifuge at 1000 rpm
8; Time; 30 min; incubation at room temperature
9a; Detection; fluorescence (Read 1: AID); EnVision (PerkinElmer) plate reader, 540 excitation and 590 emission filters
9b; Detection; fluorescence (Read 2: UDG); EnVision (PerkinElmer) plate reader, 560 excitation and 665 emission filters
NOTES (numbers refer to sequence above)
1a; Reagents were dispensed in a medium-binding black solid-bottom Greiner plates (789176F) using a BioRptr liquid dispenser. Dispense 3 uL of [4/3x] 1 uM AID (provided by Kohli lab) and [4/3x] 2 U/mL UDG (NEB M0280L) into columns 1, 2, 5 to 48.
1b; Dispense 3 uL of [4/3x] 2 U/mL UDG into column 3.
1c; Dispense 3 uL of [4/3x] 1 uM AID into column 4.
2a; Compound (7-points [uM]: 0.64; 3.2; 16; 80; 400; 2,000; 10,000; […]) double pin-transferred (Dip Factor = 2) using the Kalypsys (Wako USA) pintool equipped with a 1536 pinhead for a final concentration range of 7.32 nM - 114 uM.
2b; 10 mM Aurintricarboxylic Acid (Sigma A1895) (ATA, 8-point, n = 2, 1:2.5 dilution in column 2) double pin-transferred (Dip Factor = 2) using the Kalypsys (Wako USA) pintool equipped with a 1536 pinhead for a [final] range of 186 nM - 114 uM.
3; Room temperature incubation.
4; Dispense 1 uL of substrate mixture from the Kohli lab [4x] […] DJC20 and [4x] 250 nM DJC23 into columns 1 to 48 .
5; Room temperature incubation.
6; Dispense 4 uL of substrate mixture [2x] 250 mM NaOH into columns 1 to 48.
7; Centrifugation step to remove bubbles.
8; Room temperature incubation
9a; Fluorescence signal (column label AID) was read using the EnVision plate reader. […]
As to `CCN1CCN(c2cc(C)c3cc(NC(=O)/C=C/c4cccc(Cl)c4)ccc3n2)CC1`, the “activity change, negative = inhibition” value is 2.14% (inactive). `CCOc1ccc(Nc2sc(C(=O)c3ccc(F)cc3)c(N)c2S(=O)(=O)c2ccc(C)cc2)cc1`: the “activity change, negative = inhibition” value is -3.57% (inactive). The figure for `CCc1ccccc1N(C)C(=O)c1sc2nc3n(c(=O)c2c1C)CCCCC3` is 1.65% (inactive); for `COc1ccc(CNC(=O)c2cnn3c(C)c(Cc4c(F)cccc4Cl)c(C)nc23)cc1` it is -1.61% (inactive). As for `COc1ccc(C(=O)c2cn(Cc3ccccc3F)c3ccc(F)cc3c2=O)cc1`, the “activity change, negative = inhibition” value is -4.88% (inactive). Regarding `CCCCCCSc1nc(N)c2c3c(sc2n1)CCCC3C` (stereo not drawn), the “activity change, negative = inhibition” value was -13.7% (inactive). Regarding `Cc1nc2c(C(=O)NCCc3ccc(Cl)cc3)cnn2c(C)c1Cc1ccc(F)cc1`, the “activity change, negative = inhibition” value is -12.3% (inactive).

`Cc1cccc(N2C(=O)N(CC(=O)C(C)(C)C)c3ccccc3S2(=O)=O)c1C`: the “activity change, negative = inhibition” value was 2.18% (inactive).

As to `COc1ccccc1OCCn1c(C(C)Oc2ccccc2)nc2ccccc21` (stereo not drawn), the “activity change, negative = inhibition” value is -7.15% (inactive). For `CCOc1ccccc1NC(=O)CN1C(=O)CC(c2ccc(OC)c(OC)c2)Sc2ccccc21` (stereo not drawn), the “activity change, negative = inhibition” value is -2.93% (inactive). Turning to `CCC(C(=O)N1CCN(c2cc(C)ccc2C)CC1)n1nc(C)n2c(cc3occc32)c1=O` (stereo not drawn), the “activity change, negative = inhibition” value was -15% (inactive). For the molecule `COc1ccc(-n2c(Cc3ccccc3)nnc2SCc2nc(-c3ccccc3C)no2)cc1`, the “activity change, negative = inhibition” value is -23.7% (inactive). The figure for `COc1ccc(N2C(=O)CSC23C(=O)N(Cc2cccc(C(F)(F)F)c2)c2ccccc23)cc1` (stereo not drawn) is -6.88% (inactive); for `Cc1nc2cc(-c3ccccc3)nn2c(C)c1CCC(=O)N1CCN(c2ccc(F)cc2)CC1` it is -8.14% (inactive). On to `COc1ccc(C)cc1N(C)C(=O)c1sc2nc3n(c(=O)c2c1C)CCCCC3`, for which the “activity change, negative = inhibition” value was 1.37% (inactive). The figure for `Cc1oc(-c2ccccc2Cl)nc1CS(=O)CC(=O)N1CCN(c2cccc(C(F)(F)F)c2)CC1` (stereo not drawn) is 1.61% (inactive); for `Cc1ccc2onc(CC(=O)N3CCN(c4cc(Cl)ccc4C)CC3)c2c1` it is -3.38% (inactive).

On to `CCn1cc(C(=O)NCCc2ccc(OC)c(OC)c2)c(=O)c2cc(S(=O)(=O)N(C)C3CCCCC3)ccc21`, for which the “activity change, negative = inhibition” value is -16% (inactive). `CC(C)c1ccc(NC(=O)c2ccc3c(O)c(S(=O)(=O)c4ccccc4)c(=O)[nH]c3c2)cc1`: the “activity change, negative = inhibition” value is 1.07% (inactive). For `CCn1cc(S(=O)(=O)c2ccc(C)cc2C)c(=O)c2cc(F)c(N3CCCC3)cc21`, the “activity change, negative = inhibition” value is 0.779% (inactive). As for `Cc1cccc(CNC(=O)c2oc3c(c2C)-c2nn(Cc4ccccc4Cl)cc2CC3)c1`, the figure is 6.73% (inactive). Consider `COc1ccc(N2CCN(C(=O)c3cc4c(-c5ccccc5F)nn(C)c4s3)CC2)cc1`, for which the “activity change, negative = inhibition” value is -2.54% (inactive).

Consider `CCc1cccc(-n2c(C)nc3c(cnn3-c3ccc(Cl)cc3)c2=O)c1`, for which the “activity change, negative = inhibition” value was 2.34% (inactive). As to `CCOc1ccc(-c2nc(CSCC(=O)N3CCN(c4cccc(C(F)(F)F)c4)CC3)c(C)o2)cc1`, the “activity change, negative = inhibition” value was -17.8% (inactive). Take `Cc1ccc(-n2ncc(C(=O)NCCc3ccccc3)c2C2CCN(C(=O)OC(C)(C)C)CC2)c(C)c1`: the “activity change, negative = inhibition” value is -6.03% (inactive).

`CCn1cc(C(=O)NCCc2ccc(OC)c(OC)c2)c(=O)c2cc(S(=O)(=O)N3CCC(C)CC3)ccc21`: the “activity change, negative = inhibition” value was -8.81% (inactive).

On to `COc1cc2nc(NC(=O)c3ccc(S(=O)(=O)N4CCc5ccccc54)cc3)sc2cc1OC`, for which the “activity change, negative = inhibition” value was 3.33% (inactive).

As for `Cc1ccc2oc(C(=O)NCC(c3ccc(Cl)cc3)N3CCOCC3)c(C)c2c1` (stereo not drawn), the “activity change, negative = inhibition” value is -1.52% (inactive). For `N=c1n(CCN2CCCCC2)c2ccccc2n1CC(O)COc1ccc(Cl)cc1Cl` (stereo not drawn), the “activity change, negative = inhibition” value is -4.14% (inactive). The figure for `CCCCN(CC)CCNC(=O)c1cc2c(=O)oc3ccc(C)cc3c2s1` is 3.87% (inactive); for `O=C(Nc1ccc(F)cc1F)c1ccc2c(O)c(S(=O)(=O)c3ccc(Cl)cc3)c(=O)[nH]c2c1` it is 6.68% (inactive); for `CCC(C(=O)Nc1cc(Cl)ccc1OC)n1nc(-c2ccccc2)ccc1=O` (stereo not drawn) it is 0.722% (inactive). Take `CCCNC(=O)c1cnn2c(C)c(Cc3c(C)cc(C)cc3C)c(C)nc12`: the “activity change, negative = inhibition” value is -0.105% (inactive). With `CCc1ccc(NC(=O)CSc2nccn2-c2cccc(C)c2C)cc1`, the “activity change, negative = inhibition” value was -12.7% (inactive). For `Cc1c(Cl)cccc1-n1ncc(C(=O)NCc2cccs2)c1C1CCN(C(=O)OC(C)(C)C)CC1`, the “activity change, negative = inhibition” value is -10.8% (inactive).

Turning to `Cc1nc2ccccc2n1CCc1nc2c3ccccc3nc(SCC(=O)Nc3ccc(C(C)C)cc3)n2n1`, the “activity change, negative = inhibition” value is -1.98% (inactive).

For the molecule `COc1ccc(NC(=O)c2c(NC(=O)c3ccc(Br)cc3)sc3c2CCCC3)cc1`, the “activity change, negative = inhibition” value is -4.81% (inactive).

With `Cc1ccccc1Cc1c(C)nc2nc(SCC(=O)NCCc3ccc(Cl)cc3)nn2c1C`, the “activity change, negative = inhibition” value is -12.4% (inactive).

As for `COCCCNC(=O)c1oc2c(c1C)-c1nn(Cc3cccc(Cl)c3)cc1CC2`, the “activity change, negative = inhibition” value was -14.6% (inactive). The figure for `Cc1cccc(-n2c3nc(=O)[nH]c(=O)c-3cc3ccc(Cl)cc32)c1C` is -6.3% (inactive); for `Cc1cc(N)c(-n2cc3c(c2-c2ccc(Br)cc2)c(=O)n(C)c(=O)n3C)cc1C` it is -5.86% (inactive); for `Cc1cccc(Cn2nnc3c(=O)[nH]c(C4CCCN(C(=O)c5ccc(C(C)(C)C)cc5)C4)nc32)c1` (stereo not drawn) it is -5.24% (inactive). Consider `COc1ccc(CCN2CCC(CNC(=O)c3cnn(-c4cccc(Cl)c4)c3C3CCN(C(=O)OC(C)(C)C)CC3)CC2)cc1`, for which the “activity change, negative = inhibition” value is -5.53% (inactive). `COc1cc(NC(=O)CCc2c(C)nc3c4c(C)cc(C)nc4nn3c2C)cc(OC)c1`: the “activity change, negative = inhibition” value was 3.35% (inactive). Regarding `CCOC(=O)c1ccc(-c2ccc(/C=C(\C#N)c3nc4ccc(C)cc4[nH]3)o2)cc1`, the “activity change, negative = inhibition” value was -7.54% (inactive). Consider `Cc1ccc(C)c(N2CCN(CCCNC(=O)c3cnn(-c4cccc(Cl)c4)c3C3CCN(C(=O)OC(C)(C)C)CC3)CC2)c1`, for which the “activity change, negative = inhibition” value is -6.96% (inactive). For `Cc1cccc(OC(C)C(=O)N2CCC(c3nc4ccccc4o3)CC2)c1C` (stereo not drawn), the “activity change, negative = inhibition” value is -9.18% (inactive).

For `COc1ccc(-c2csc3nc(-c4ccc(C)cc4)oc(=O)c23)cc1OC`, the “activity change, negative = inhibition” value was -0.182% (inactive). Consider `COc1ccc(OCCCn2c(=O)oc3ccc(C)cc32)cc1`, for which the “activity change, negative = inhibition” value is -5.37% (inactive).

In the case of `Cc1ccc(Cl)cc1N(C)C(=O)c1cc2ccc3cccnc3c2[nH]1`, the “activity change, negative = inhibition” value is 0.172% (inactive). Turning to `COc1ccc(OC)c(NC(=O)Cn2c(=O)cc(C)c3c(C)nn(-c4cccc(Cl)c4C)c32)c1`, the “activity change, negative = inhibition” value was 10.9% (inactive). On to `COc1ccccc1NC(=O)c1cc2cc3ccc(OC)c(Cl)c3nc2s1`, for which the “activity change, negative = inhibition” value is 8.79% (inactive). On to `Cc1ccc(C)c(CSc2cn(CCNC(=O)c3cccs3)c3ccccc23)c1`, for which the “activity change, negative = inhibition” value was -2.36% (inactive). On to `CCOc1ccc(NC(=O)CSc2nccn2-c2cccc(C)c2C)cc1`, for which the “activity change, negative = inhibition” value was -4.02% (inactive).

On to `CCOc1ccc(S(=O)(=O)c2c(C(=O)c3ccc(C)c(C)c3)cnc3ccccc23)cc1`, for which the “activity change, negative = inhibition” value was -3.6% (inactive).

Turning to `CCC1CCCCN1C(=O)CSc1nc(-c2ccc(OC)cc2)cc(C(F)(F)F)n1` (stereo not drawn), the “activity change, negative = inhibition” value is -16.9% (inactive). As to `CCn1cc(C(=O)NCc2ccccc2OC)c(=O)c2cc(S(=O)(=O)N3CCCCC3)ccc21`, the “activity change, negative = inhibition” value was -14.6% (inactive). In the case of `Cc1ccccc1OCC(=O)Nc1cccc(C(=O)OCc2cc(=O)n3c(C)csc3n2)c1`, the “activity change, negative = inhibition” value is 1.99% (inactive).
